Results filed as inconclusive are left out. Where a call stands in place of a potency, no number is given. Unmarked numbers belong to inactive results. Activity calls are given as the source filed them. Unless noted, the call rests on the fitted dose curve; in most records, active means well fitted cell-killing curve with a large enough effect in the repeat runs (not every such curve was filed as active); inconclusive means weak or mixed curves, or effect the other way; inactive means no such curve, though single readings can be large or run the other way.
target: Nuclear receptor subfamily 1 group I member 3 (Homo sapiens) (UniProt Q14994); experiment: qHTS assay to identify small molecule agonists of the constitutive androstane receptor (CAR) signaling pathway (AID 1224839; active means well fitted activation curve with a large enough effect in the repeat runs; further: nearly all actives have a fitted effect of over 15% in size; further: potency means the concentration at half of the fitted maximal effect;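 on activation: HepG2 cells stably carrying human CAR and a CYP2B6 luciferase reporter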); conditions: HepG2 hCAR CYP2B6-luciferase, agonist mode, 24 h; series mostly up to 92.4 µM
In short: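 Using human hepatoma HepG2 cells engineered with hCAR and a CYP2B6-2.2kb reporter, 15-concentration compound series were incubated 24 h alongside PK11195 at 0.75 uM final, with luminescence quantified afterwards.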

Chain of Nuclear receptor subfamily 1 group I member 3 (Homo sapiens) (Q14994 whole entry, looked up): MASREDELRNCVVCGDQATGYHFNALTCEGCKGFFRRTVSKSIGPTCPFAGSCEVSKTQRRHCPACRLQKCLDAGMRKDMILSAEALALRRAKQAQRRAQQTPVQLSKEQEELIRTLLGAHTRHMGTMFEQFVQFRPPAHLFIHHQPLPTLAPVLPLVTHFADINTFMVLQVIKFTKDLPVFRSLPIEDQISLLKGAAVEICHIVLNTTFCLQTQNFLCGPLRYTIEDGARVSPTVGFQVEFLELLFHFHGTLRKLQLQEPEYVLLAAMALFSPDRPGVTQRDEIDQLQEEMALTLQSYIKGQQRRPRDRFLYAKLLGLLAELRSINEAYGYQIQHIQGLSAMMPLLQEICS

| Structure (SMILES) | Potency |
| --- | --- |
| COC(=O)/C=C(/C)N | inactive |
| CC/C=C\CCOC(=O)CCCCC | inactive |
| Nc1ccc(Oc2ccc(N)c(N)c2)cc1 | 2.43 µM (active) |
| CCc1cc(Cl)c(OC)c(C(=O)NC[C@@H]2CCCN2CC)c1O | inactive |
| CCCN(CCC)C(=O)C(CCC(=O)O)NC(=O)c1ccccc1 (stereo unspecified) | inactive |
| O=c1[nH]cnc2c1ncn2[C@@H]1O[C@H](CO)[C@@H](O)[C@H]1O | inactive |
| CCN1CC(CCN2CCOCC2)C(c2ccccc2)(c2ccccc2)C1=O (stereo unspecified) | inactive |
| CC1(O)CSC(C)(O)CS1 (stereo unspecified) | inactive |
| CCCCCCC | inactive |
| O=C(O)[C@@H]1CSCN1 | inactive |
| CCOC(=O)C1CC(=O)C(=C(O)C2CC2)C(=O)C1 (stereo unspecified) | inactive |
| CC1=C(CC(=O)O)c2cc(F)ccc2/C1=C\c1ccc(S(C)(=O)=O)cc1 | inactive |
| Cc1ccc([N+](=O)[O-])cc1Cl | inactive |
| CC(C)C(=O)OC/C=C/c1ccccc1 | inactive |
| Cc1c[nH]c(=S)[nH]c1=O | inactive |
| FC(F)(F)C(F)(F)C(F)(F)C(F)(F)C(F)(F)C(F)(F)C(F)(F)C(F)(F)Br | inactive |
| CC(C)OC(C)C | inactive |
| O=C(Cl)c1cccc([N+](=O)[O-])c1 | inactive |
| COc1ccccc1OCC(O)COC(N)=O (stereo unspecified) | inactive |
| CCN(CC)CCOc1ccc(Cc2ccccc2)cc1 | inactive |
| CC(C)=CCCC(C)CCOC=O (stereo unspecified) | inactive |

system: not listed separately; experiment: qHTS assay to identify small molecule antagonists of the estrogen related receptor signaling pathway with the pleiotropic PPARgamma coactivator (PGC) from Tox21 10K library - cell viability counter screen (AID 1224840); conditions: PGC/ERR reporter cells viability, CellTiter-Fluor, 17.5 h; series mostly up to 92.4 µM; further: nearly all actives have a fitted effect of over 40% in size; further: potency means the concentration at half of the fitted maximal effect
In short: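 Counter-screen for cytotoxicity: after 17.5 h compound exposure at 37 C, CellTiter-Fluor reagent added to PGC/ERR cells for 30 min and fluorescence read. Cells were seeded at 2,000 per well 6 h before dosing.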

| Structure (SMILES) | Potency | viability change, negative = cytotoxic |
| --- | --- | --- |
| COC(=O)/C=C(/C)N | inactive | – |
| CC(=O)Nc1ccc(C)c(Cl)c1 | inactive | – |
| CC(C)Nc1nc(N)nc(Cl)n1 | inactive | – |
| CC/C=C\CCOC(=O)CCCCC | inactive | – |
| CC(Oc1c(Cl)cccc1Cl)C1=NCCN1 (stereo unspecified) | inactive | – |
| Nc1ccc(Oc2ccc(N)c(N)c2)cc1 | 48.6 µM (active) | – |
| CCc1cc(Cl)c(OC)c(C(=O)NC[C@@H]2CCCN2CC)c1O | inactive | – |
| CCCN(CCC)C(=O)C(CCC(=O)O)NC(=O)c1ccccc1 (stereo unspecified) | inactive | – |
| O=c1[nH]cnc2c1ncn2[C@@H]1O[C@H](CO)[C@@H](O)[C@H]1O | inactive | – |
| CC(C)(CO)[C@@H](O)C(=O)NCCC(=O)O | inactive | – |
| CCN1CC(CCN2CCOCC2)C(c2ccccc2)(c2ccccc2)C1=O (stereo unspecified) | inactive | – |
| CC1(O)CSC(C)(O)CS1 (stereo unspecified) | inactive | – |
| CCCCCCn1c(=O)c2c(ncn2C)n(C)c1=O | inactive | – |
| CCCCCCC | inactive | – |
| O=C(O)[C@@H]1CSCN1 | inactive | – |
| CCOc1ccc(NS(=O)(=O)c2ccc(N)cc2)nn1 | inactive | – |
| CCOC(=O)C1CC(=O)C(=C(O)C2CC2)C(=O)C1 (stereo unspecified) | inactive | – |
| CC1=C(CC(=O)O)c2cc(F)ccc2/C1=C\c1ccc(S(C)(=O)=O)cc1 | inactive | – |
| CCOC(=O)[C@H](CCc1ccccc1)N[C@@H](C)C(=O)N1Cc2cc(OC)c(OC)cc2C[C@H]1C(=O)O | inactive | – |
| Cc1ccc([N+](=O)[O-])cc1Cl | inactive | – |

| Structure (SMILES) | Potency | viability change, negative = cytotoxic |
| --- | --- | --- |
| C[C@@H]1CN(c2c(F)c(N)c3c(=O)c(C(=O)O)cn(C4CC4)c3c2F)C[C@H](C)N1 | – | -4.64% [at 19 µM] |
| O=C1CCCc2ccccc21 | inactive | – |
| CN(CC1(C)CCCO1)S(=O)(=O)c1ccc(Cl)c(S(N)(=O)=O)c1 (stereo unspecified) | inactive | – |
| CC(C)C(=O)OC/C=C/c1ccccc1 | inactive | – |
| Cc1c[nH]c(=S)[nH]c1=O | inactive | – |
| O=c1[nH]c(=O)n([C@H]2C[C@H](O)[C@@H](CO)O2)cc1C(F)(F)F | inactive | – |
| FC(F)(F)C(F)(F)C(F)(F)C(F)(F)C(F)(F)C(F)(F)C(F)(F)C(F)(F)Br | inactive | – |
| CC(C)OC(C)C | inactive | – |
| Cc1cc2c(s1)Nc1ccccc1N=C2N1CCN(C)CC1 | inactive | – |
| O=C(Cl)c1cccc([N+](=O)[O-])c1 | inactive | – |
| COc1ccccc1OCC(O)COC(N)=O (stereo unspecified) | inactive | – |
| C=CCCCCCCCCO | inactive | – |
| Cc1nnc(SCC2=C(C(=O)O)N3C(=O)[C@@H](NC(=O)Cn4cnnn4)[C@H]3SC2)s1 | inactive | – |
| Cc1cc2nc(N)sc2cc1C | inactive | – |
| NNS(=O)(=O)c1ccc(Oc2ccc(S(=O)(=O)NN)cc2)cc1 | inactive | – |
| CCN(CC)CCOc1ccc(Cc2ccccc2)cc1 | inactive | – |
| CC(C)=CCCC(C)CCOC=O (stereo unspecified) | inactive | – |
| CCCCNc1cc(C(=O)O)cc(S(N)(=O)=O)c1Oc1ccccc1 | inactive | – |
| CN(C)Cc1ccccc1 | inactive | – |

system: not listed separately; experiment: qHTS assay to identify small molecule antagonists of the estrogen related receptor signaling pathway with the pleiotropic PPARgamma coactivator (PGC) from Tox21 10K library (AID 1224841; call rule not given here; further: actives are mostly falling curves and most rising ones were filed inactive; nearly all actives have a fitted effect of over 50% in size); conditions: PGC/ERR reporter cell line, ONE-Glo luciferase, 18 h; series mostly up to 92.4 µM
In short: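 Luminescence (One-Glo, 30 min at room temperature) after 18 h compound treatment at 37 C of PGC/ERR reporter cells plated at 2,000 cells/well and settled 6 h beforehand.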

| Structure (SMILES) | Potency |
| --- | --- |
| COC(=O)/C=C(/C)N | inactive |
| CC/C=C\CCOC(=O)CCCCC | inactive |
| Nc1ccc(Oc2ccc(N)c(N)c2)cc1 | inactive |
| CCc1cc(Cl)c(OC)c(C(=O)NC[C@@H]2CCCN2CC)c1O | inactive |
| CCCN(CCC)C(=O)C(CCC(=O)O)NC(=O)c1ccccc1 (stereo unspecified) | inactive |
| O=c1[nH]cnc2c1ncn2[C@@H]1O[C@H](CO)[C@@H](O)[C@H]1O | inactive |
| CC(C)(CO)[C@@H](O)C(=O)NCCC(=O)O | inactive |
| CCN1CC(CCN2CCOCC2)C(c2ccccc2)(c2ccccc2)C1=O (stereo unspecified) | inactive |
| CCCCCCn1c(=O)c2c(ncn2C)n(C)c1=O | inactive |
| CCOC(=O)C1CC(=O)C(=C(O)C2CC2)C(=O)C1 (stereo unspecified) | inactive |
| CC1=C(CC(=O)O)c2cc(F)ccc2/C1=C\c1ccc(S(C)(=O)=O)cc1 | inactive |
| Cc1ccc([N+](=O)[O-])cc1Cl | inactive |
| O=C1CCCc2ccccc21 | inactive |
| CC(C)C(=O)OC/C=C/c1ccccc1 | inactive |
| O=c1[nH]c(=O)n([C@H]2C[C@H](O)[C@@H](CO)O2)cc1C(F)(F)F | inactive |
| FC(F)(F)C(F)(F)C(F)(F)C(F)(F)C(F)(F)C(F)(F)C(F)(F)C(F)(F)Br | inactive |
| CC(C)OC(C)C | inactive |
| Cc1cc2c(s1)Nc1ccccc1N=C2N1CCN(C)CC1 | inactive |
| O=C(Cl)c1cccc([N+](=O)[O-])c1 | inactive |
| COc1ccccc1OCC(O)COC(N)=O (stereo unspecified) | inactive |
| NNS(=O)(=O)c1ccc(Oc2ccc(S(=O)(=O)NN)cc2)cc1 | inactive |

— PubChem BioAssay (Tox21)
